# FLuc inh: inhibitors of firefly (Photinus pyralis) luciferase | purified P. pyralis luciferase, luminescence, biochemical | Potency, µM (highest dose often 115 µM), usual class: inhibitors | hit rate 2.5% among 76,000; note: nearly all actives have a fitted effect of over 65% in size
# Target sequence (P08659 whole entry, looked up): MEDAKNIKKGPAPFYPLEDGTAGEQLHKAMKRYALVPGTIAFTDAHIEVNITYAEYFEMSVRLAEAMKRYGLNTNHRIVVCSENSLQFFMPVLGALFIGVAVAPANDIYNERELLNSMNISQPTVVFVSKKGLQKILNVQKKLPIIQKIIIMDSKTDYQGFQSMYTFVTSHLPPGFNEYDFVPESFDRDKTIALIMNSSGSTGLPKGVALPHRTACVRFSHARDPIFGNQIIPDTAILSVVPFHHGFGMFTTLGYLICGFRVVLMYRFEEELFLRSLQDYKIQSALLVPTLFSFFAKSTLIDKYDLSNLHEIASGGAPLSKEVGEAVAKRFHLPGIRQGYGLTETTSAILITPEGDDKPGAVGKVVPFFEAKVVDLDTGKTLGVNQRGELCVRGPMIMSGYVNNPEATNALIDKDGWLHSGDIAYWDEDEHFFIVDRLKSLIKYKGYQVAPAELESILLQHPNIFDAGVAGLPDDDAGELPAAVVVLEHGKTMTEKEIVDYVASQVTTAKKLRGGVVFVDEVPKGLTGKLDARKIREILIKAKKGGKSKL
#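 Purified P. pyralis luciferase (10nM final) in 50mM Tris acetate pH 7.5, 10mM Mg acetate, 0.01% Tween-20, 0.05% BSA with 10uM D-luciferin and 10uM ATP. Compounds titrated qHTS. Luminescence imaged on CCD.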
# hNpr1 antagonist: antagonists of human natriuretic peptide receptor Npr1; P16066; HEK293 hNpr1 GloSensor cGMP, ANP-stimulated luminescence; Potency, µM (series often up to 46.3 µM), without a hit: at the top dose activity change, negative = inhibition, actives largely listed as inhibitors; hit rate 1.6% among 76,000; calls by dose curve; note: nearly all actives have a fitted effect of over 60% in size
#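 Compound pre-incubated 30 min at room temperature on GloSensor-loaded HEK293 cells stably carrying hNpr1 and the pGS-40F cGMP biosensor. Stimulation uses hNppA at 0.1 nM final; luminescence is taken at baseline and 20 min post-agonist.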
# 3T3 cytotox: cytotoxic compounds in NIH 3T3 cells. NIH 3T3 viability, CellTiter-Glo ATP luminescence, 48-72 h. Potency, µM (top dose mostly 96.7 µM), for inactives: at the top dose activity change, negative = cytotoxicity, hits mostly inhibitors. hit rate 4.3% among 94,000. AID 1345082; note: nearly all actives have a fitted effect of over 55% in size
#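 First NIH 3T3 cells are plated at 400 cells/well; next compound is pinned in; then plates incubate 48 or 72 hr at 37 °C; finally CellTiter-Glo is added and luminescence read after 10 min.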
# HEK cytotox: HEK 293 cell cytotoxicity | HEK 293 viability, ATP luminescence (CellTiter-Glo), 48-72 h | Potency, µM (top dose mostly 115 µM), for inactives: at the highest dose activity change, negative = cytotoxicity, most hits filed as inhibitors | hit rate 6.6% among 94,000; note: nearly all actives have a fitted effect of over 60% in size
#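 HEK 293 seeded at 250 cells/well receive compound via pintool. After 48 or 72 hr at 37 degree Celsius, 5% CO2 and 95% humidity, CellTiter-Glo is dispensed and luminescence read following 10 min at room temperature.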
# * marks the source's active call; other numbers are inactive results; i = inactive; ? = inconclusive; . = no result shown; [ ] = remark or other dose. Sampled rows, rich in hits. Any-hit rate of the full collection: about 11%. Unless noted, calls come from the whole dose curve; as a rule, active = well fitted curve in the direction sought with a large enough effect; inconclusive = small, poorly fitted or top-dose-only effect, or another doubt; inactive = no such curve, though single readings can be large; an effect the other way counts as inactive or inconclusive. % is set by controls: 0 for no effect and ±100 for the full control effect; potency is the fitted concentration of half-maximal effect.
SMILES,FLuc inh,hNpr1 antagonist,3T3 cytotox,HEK cytotox
COc1ccc(C(=O)N2CCC3(CC2)OC(=O)N(Cc2ccc(O)cc2)C3(C)c2ccccc2)cn1 (centres undefined),i,-11.6%,?,?
Cn1nccc1-c1cc2c(cn1)CN(Cc1ccncc1)CCN2,i,-5.1%[70.6 µM],-39.0%[138 µM],?
Cc1nn(-c2ccccc2)c2c1C(C1CC1)N(C1CCN(Cc3ccc(Cl)nc3)CC1)C2=O (centres undefined),.,.,-11.2%,-0.6%
Cn1cc(-c2cnc3[nH]cc(CC(=O)NCc4cccc(F)c4)c3c2)cn1,i,-1.5%[70.6 µM],25.1µM*,?
Cc1ccc(C2Cn3nnc(C(=O)N4CCC(C(=O)NCC5CC5)CC4)c3CO2)cc1 (centres undefined),25.1µM*,-4.1%,3.4%,-6.8%
CC(C)Oc1cccc(-c2nc(C(=O)NCc3ccccc3)cs2)c1,i,?,?,31.6µM*
COc1ccc(F)cc1-c1cccc(C(=O)NCCNC(=O)c2cccnc2)c1,.,.,35.5µM*,?
COCCn1ncc(N2CCCC(CC(=O)N3CC=C(c4ccccc4)CC3)C2)cc1=O (centres undefined),i,-17.4%,?,-23.5%
CN1CCCN(C(=O)Cc2ccc(OC(F)(F)F)cc2)c2ccccc21,i,-1.4%,39.8µM*,?
O=[N+]([O-])c1cccc(-c2noc([C@@H]3Cc4nc[nH]c4CN3Cc3ccc(F)cc3)n2)c1,i,?,?,50.1µM*
Cn1cc(-c2cn(C)c(=O)n3cc(COc4ccc(Cl)cc4)nc23)cn1,?,0.7%[70.6 µM],?,70.8µM*
COc1ccc(CCC(=O)NCC2Cn3cccc3C(=O)N2Cc2cccnc2)cc1 (centres undefined),.,.,-9.5%,1.6%
CN(Cc1ccccc1)C(=O)C[C@@H]1CCNC[C@@H]1Cc1cc(CN(C)c2ccccc2)on1,i,-15.4%,79.4µM*,?
CCCN1CCN(C(=O)c2ccc(-c3ccc(N4CCCCC4)nc3)cc2)CC1,?,-15.2%,?,?
O=C(NC1CCN(c2cc(-c3cccs3)[nH]n2)C1)c1cccc(Cl)c1 (centres undefined),i,-9.3%,?,39.8µM*
CC(C)CCNC(=O)c1cnc2c(c1)N(C(=O)Cc1ccc(C(C)C)cc1)CCC2,i,-22.8%[70.6 µM],100µM*,100µM*
CN(Cc1cn(C)c2ccccc12)C1CCc2nn(CC3CC3)c(=O)n2CC1 (centres undefined),i,-2.7%,35.5µM*,31.6µM*
COC(=O)[C@@H]1Cc2c([nH]c3ccccc23)[C@H]2C[C@@H](N3CCOCC3)C[C@@H](c3ccc(OC(F)(F)F)cc3)N21,i,2.0%,44.7µM*,?
CC1CCN(C(=O)c2cc3c(s2)CCN(C(=O)c2ccc(Cl)cc2)C3)CC1,i,-14.4%,?,39.8µM*
CCCNC(=O)N1CCC(N2CC(OCCOC)C23CCCCC3)CC1 (centres undefined),i,-0.3%,-0.6%,-3.0%
Cc1cc(=O)n(CC(=O)Nc2ccc(C)c(C)c2)c(N(C)Cc2ccccc2)n1,i,?,?,?
COc1ccc(CN2C(=O)[C@@H]3C[C@@H](CN3Cc3ccccc3OC)Oc3ccccc32)cc1,i,-11.6%,i,i
CCN1CCC(N2CCC3(CC2)NCCc2c3[nH]c3ccc(OC)cc23)CC1,i,2.5%,31.6µM*,31.6µM*
CC1=C[C@@H](CNS(=O)(=O)c2ccc(C#N)cc2)[C@H](C(C)C)C[C@H]1Cc1nnc(-c2ccncc2)o1,i,-18.8%,?,?
Cc1cc(=O)n(CC(=O)Nc2ccc(F)cc2)c(N(C)Cc2ccccc2)n1,i,-18.1%,?,?
SMILES,FLuc inh,hNpr1 antagonist,3T3 cytotox,HEK cytotox
O=C1Nc2ccc(-c3ccccc3)cc2C(=O)N2CCN(C(=O)c3ccccc3)C[C@H]12,i,-12.6%[70.6 µM],?,89.1µM*
COCC(=O)NC1CCN(c2nccc(Nc3ccc(C)cc3)n2)CC1,.,.,35.5µM*,?
COc1ccc(C(=O)N2CCCn3ccnc3C2c2cnn(C)c2)cn1 (centres undefined),i,-4.1%,0.0%,0.8%
COC1CCOC2(CCN(C(=O)Cc3cccc(F)c3)CC2)C1 (centres undefined),i,0.0%,-9.9%,-6.6%
O=C(Nc1ccc(F)cc1)c1nc2sccn2c1-c1cccc(C(F)(F)F)c1,.,.,?,50.1µM*
O=C(C1CC=CC1)N1CCC2(CC1)N(Cc1ccccc1)C(=O)CS2(=O)=O,.,.,-8.7%,1.3%
CCOC(=O)C1CCCN(C(=O)CC(c2ccc3c(c2)OCO3)c2cn(CC)c3ccccc23)C1 (centres undefined),i,-15.0%,39.8µM*,?
Cc1noc(-c2cccs2)c1C(=O)NCCc1cccs1,i,-0.2%,-26.9%,?
COc1ccc(CC(=O)N2CCCN(c3ccnc4ccnn34)CC2)cc1,.,.,-21.9%,?
COc1ccccc1CNC(=O)C1CCCN1c1nccc(Nc2ccccc2F)n1 (centres undefined),.,.,?,39.8µM*
C#CCNC[C@@H]1C=C(C)[C@H](Cc2nnc(-c3ccccc3F)o2)C[C@H]1C(C)C,i,-1.9%[70.6 µM],?,70.8µM*
COCCn1c(=O)c(C(=O)NC2CCCC2)nc2cccnc21,.,.,-15.0%[138 µM],i
Cc1nn(-c2ccccc2)nc1C(=O)N[C@H](C)c1onc(-c2cccnc2)c1C(=O)O,?,0.5%,-1.0%,i
COCCN1CCN(C(=O)[C@@H]2Cc3cn(Cc4cc(C)on4)c4cccc(c34)[C@H](CC(C)C)N2)CC1,i,-0.8%,?,-29.4%
Cn1ncc2c(C(=O)NC3CCOC3)cc(-c3ccccc3C(F)(F)F)nc21 (centres undefined),.,.,?,-7.4%
CC(C)Cc1cnc(-c2ccccc2)[nH]1,.,.,?,100µM*
CCOc1ccccc1C(=O)N1CCN(C(=O)c2nnn3c2COC(c2ccc(Cl)cc2)C3)CC1 (centres undefined),i,?,?,31.6µM*
CC1=C[C@@H](CN(C)C)[C@H](C(C)C)C[C@H]1Cc1nc2ncc(Cl)cc2[nH]1,i,1.0%[70.6 µM],70.8µM*,79.4µM*
O=c1c2nc(-c3ccc(O)c(F)c3)ccc2ncn1-c1ccc(F)cc1F,i,-1.5%[70.6 µM],?,?

# Assay outcomes from PubChem BioAssay.
